# Data from paper PMC5540273 (PLoS ONE, 2017).
# Read-outs that look alike come from different tables or passages of the source.
# Legend:
# CSNK1G1 = conditions: concentration: 1 μM,replicates: in singlicate; n = 1
# CSNK1G2 = conditions: concentration: 1 μM,replicates: in singlicate; n = 1
# CSNK1G3 = conditions: concentration: 1 μM,replicates: in singlicate; n = 1
# CSNK2A1 = conditions: n = 1
# CSNK2A2 = conditions: n = 1
# CTK = tested on: T1, CTK; conditions: concentration: 1 μM,replicates: in singlicate; n = 1
# T1 construct: gene MATK
# DAPK1 = conditions: concentration: 1 μM,replicates: in singlicate; n = 1
# DAPK2 = conditions: concentration: 1 μM,replicates: in singlicate; n = 1
# DAPK3 = conditions: concentration: 1 μM,replicates: in singlicate; n = 1
# DCAMKL1 = tested on: T2, DCAMKL1; conditions: concentration: 1 μM,replicates: in singlicate; n = 1
# T2 construct: gene DCLK1
# [1] = concentration: 1 μM,replicates: in singlicate
# 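Further: KINOMEscan kinase panel screen.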
SMILES,%Inh (CSNK1G1),%Inh (CSNK1G2),%Inh (CSNK1G3),%Inh (CSNK2A1; [1]),%Inh (CSNK2A2; [1]),%Inh (CTK),%Inh (DAPK1),%Inh (DAPK2),%Inh (DAPK3),%Inh (DCAMKL1),%Inh (CSNK2A1; 1 µM),%Inh (CSNK2A2; 1 µM)
Cc1ccc(CC(=O)N2CCc3cc(-c4cn(C)c5ncnc(N)c45)ccc32)cc1 [GSK2634758],30%,26%,26%,0%,0%,0%,0%,5%,0%,0%,,
COC(=O)c1cccc(NC(=O)NC2CCN(c3ccnc(NCc4ccc(F)cc4)n3)CC2)c1 [GSK1379860],0%,0%,9%,7%,0%,1%,0%,0%,3%,0%,,
O=C1NCCc2[nH]c(-c3ccncc3)cc21,51%,93.7%,83%,64%,59%,24%,77%,66%,81%,16%,,
COC(=O)Nc1nc2cc(Oc3ccc(NC(=O)Nc4cc(C(F)(F)F)ccc4Cl)cc3)ccc2[nH]1.Cl [GW697465],0%,0%,8%,0%,0%,0%,2%,0%,0%,0%,,
O=C(Nc1ccc(Oc2ccc3nc(NC(=O)C4CC4)cn3n2)c(F)c1)c1cccn(-c2ccccc2)c1=O,0%,0%,30%,0%,0%,0%,0%,0%,14%,4%,,
CCn1c(-c2nonc2N)nc2cncc(Br)c21 [SB-738004],5%,0%,7%,0%,21%,0%,39%,55%,46%,18%,,
CS(=O)(=O)c1cccc(CNc2nc(Nc3ccc4c(c3)[C@@H]3C[C@@H]4CNC3=O)ncc2C(F)(F)F)c1,0%,23%,81%,34%,64%,0%,27%,0%,9%,48%,,
CCn1c(-c2nonc2N)nc2cncc(CNC3CCNCC3)c21.Cl [SB-747651],24%,0%,0%,0%,0%,0%,41%,0%,27%,7%,,
CN(c1ccc2c(c1)nc(NCc1ccc(F)cc1)n2C)c1ccnc(Nc2ccc(CS(C)(=O)=O)cc2)n1.Cl [GW813244],0%,6%,0%,0%,24%,14%,5%,7%,0%,28%,,
c1ccc(Oc2ccc(Nc3ccnc4ccc(-c5ccccn5)cc34)cc2)cc1 [GW407034],11%,0%,10%,0%,14%,0%,0%,0%,5%,9%,,
COc1cc2c(Nc3ccc(NC(=O)c4ccccc4)cc3)ncnc2cc1OCCCN1CCOCC1 [GSK301329],0%,0%,3%,9%,14%,32%,0%,0%,0%,13%,,
O=C(NCC1CC1)c1ccc(-c2cc(C(=O)NC3CC3)ccc2F)cc1 [GW810445],0%,0%,0%,0%,0%,0%,0%,3%,19%,0%,,
Cl.Nc1n[nH]c2cc(-c3ccccn3)ccc12 [GSK2189892],11%,0%,31%,0%,0%,0%,0%,0%,19%,19%,,
COC(=O)c1cccc(NC(=O)NC2CCN(c3ccnc(Nc4cc(OC)c(OC)c(OC)c4)n3)C2)c1 (stereo not shown) [GSK1379767],16%,0%,19%,1%,29%,0%,2%,0%,21%,4%,,
COc1cccc(CNC(=O)NC2CCN(c3ccnc(Nc4cc(OC)c(OC)c(OC)c4)n3)C2)c1 (stereo not shown) [GSK1379765],0%,0%,27%,3%,0%,0%,0%,0%,14%,19%,,
Cn1ccc2ncnc(Oc3ccc(NC(=O)Nc4cccc(C(F)(F)F)c4)c(Cl)c3)c21,0%,3%,0%,0%,5%,0%,89%,0%,0%,46%,,
CC(=O)c1c(-c2ccncc2)[nH]c(-c2ccncc2)c1C [GW493036],84%,98.6%,98.6%,0%,8%,0%,0%,0%,19%,25%,,
Cn1ccc2ncnc(Oc3ccc(NC(=O)Nc4ccnc(C(F)(F)F)c4)c(Cl)c3)c21,0%,9%,0%,0%,10%,0%,7%,0%,0%,4%,,
Cc1cccc2c(-c3ccncc3)c(-c3ccc(F)cc3)nn12.Cl [GW461487],11%,0%,26%,96.6%,10%,0%,18%,0%,0%,10%,,
Cl.c1ccc(Oc2ccc(Nc3ccnc4cc(-c5ccc(CN6CCNCC6)o5)ccc34)cc2)nc1 [GW567142],0%,0%,32%,0%,3%,10%,19%,0%,21%,11%,,
CSc1nccc(-c2c(-c3ccc(F)cc3)ncn2CCCN2CCOCC2)n1.Cl [SB-217146],0%,0%,0%,0%,15%,40%,16%,0%,0%,37%,,
COc1cccc(C2=C(Nc3cccc(Cl)c3)C(=O)NC2=O)c1 [SB-341556],0%,0%,19%,11%,4%,0%,3%,0%,7%,0%,,

SMILES,%Inh (CSNK1G1),%Inh (CSNK1G2),%Inh (CSNK1G3),%Inh (CSNK2A1; [1]),%Inh (CSNK2A2; [1]),%Inh (CTK),%Inh (DAPK1),%Inh (DAPK2),%Inh (DAPK3),%Inh (DCAMKL1),%Inh (CSNK2A1; 1 µM),%Inh (CSNK2A2; 1 µM)
C[C@@H]1CCN(C(=O)N2CCCC2)C[C@@H]1N(C)c1ncnc2[nH]ccc12,2%,0%,0%,35%,5%,19%,23%,0%,9%,46%,,
COc1cc2ncn(-c3cc(OCC4CCCCC4)c(C(N)=O)s3)c2cc1OC [GSK204559],12%,9%,32%,1%,22%,0%,35%,30%,64%,2%,,
CN1CCN(CCNc2nc3cc(Oc4ccc(NC(=O)Nc5cc(C(F)(F)F)ccc5F)cc4)ccc3[nH]2)CC1.Cl.Cl [GW768504],0%,0%,0%,0%,7%,0%,0%,0%,0%,34%,,
CC(C(=O)NC1CCN(c2ccnc(Nc3ccc(F)cc3)n2)C1)c1ccc(Cl)cc1 (stereo not shown) [GSK1379713],0%,0%,18%,1%,0%,0%,0%,0%,0%,0%,,
COc1cccc(OC)c1C(=O)Nc1cccc(-c2nn3ccccc3c2-c2ccnc(Nc3cccc(F)c3)n2)c1 [GSK361065],14%,17%,3%,,,21%,10%,6%,0%,16%,0%,23%
NC(=O)c1ccc(-c2cc3ncnc(SCC(=O)O)c3s2)cc1,0%,17%,4%,74%,78%,0%,0%,0%,5%,20%,,
OCCn1cc(-c2cnc3nnn(Cc4ccc5ncccc5c4)c3n2)cn1,1%,0%,9%,0%,0%,0%,0%,0%,0%,66%,,
O=c1[nH]cc(-c2ccc(O)cc2)c2sc(-c3ccncc3)cc12 [GSK1033723],23%,0%,13%,9%,24%,0%,19%,27%,30%,8%,,
CC(C)S(=O)(=O)N1CCN(Cc2ccc3c(c2)nc(NC(=O)c2ccsc2)n3C[C@H](O)c2ccccc2)CC1 [GW635815],16%,5%,20%,6%,37%,0%,0%,0%,31%,0%,,
CN1CCN(CCCNc2nccc(-c3c(-c4ccc(F)cc4)nn4cc(C(N)=O)ccc34)n2)CC1 [GW622475],27%,0%,20%,1%,33%,1%,29%,10%,16%,21%,,
CCN1CCN(CCCC(=O)Nc2n[nH]c3nc(-c4ccc(O)cc4)c(Br)cc23)CC1 [SB-731579],0%,0%,0%,0%,0%,34%,41%,31%,61%,0%,,
Cc1nnc(-c2ccc3occ(-c4ccc(S(C)=O)cc4)c3n2)o1 (stereo not shown),17%,0%,0%,0%,0%,0%,0%,0%,0%,0%,,
CC(=O)Nc1ccc(-c2cc3ncnc(SCC(=O)O)c3s2)cc1,15%,0%,8%,75%,68%,14%,23%,8%,9%,0%,,
C[C@@H](Oc1cc(-n2cnc3ccc(-c4ccncc4)cc32)sc1C(N)=O)c1ccccc1Cl [GSK483724],9%,14%,29%,52%,89%,0%,0%,0%,19%,88%,,
C[C@@H]1CNc2c(sc3ccc4nc(-c5ccc(O)cc5)ccc4c23)C(=O)N1,29%,38%,32%,48%,43%,43%,35%,34%,26%,37%,,
Cc1ccc2c(-c3ccnc(Nc4ccc(C(F)(F)F)cc4)n3)cnn2n1 [GW819776],0%,14%,0%,18%,35%,24%,19%,0%,25%,34%,,
CCCC(=O)Nc1n[nH]c2ncccc12 [SB-601436],0%,0%,7%,1%,0%,30%,0%,0%,0%,0%,,
CN(c1ccccc1CNc1nc(Nc2ccc3c(c2)CC(=O)N3)ncc1C(F)(F)F)S(C)(=O)=O,0%,0%,13%,70%,92.7%,0%,4%,24%,28%,21%,,
CC(C)c1nc(-c2cccc(NS(=O)(=O)c3ccccc3)c2)c(-c2ccnc(Nc3ccc4c(c3)CN(C)CC4)n2)s1 [GSK1649598],19%,0%,28%,0%,9%,5%,30%,55%,21%,0%,,
CC(=O)Nc1nc2cnc(Nc3cc(NC(=O)c4cccc(CC(C)(C)C#N)c4)ccc3C)nc2s1,14%,1%,0%,21%,21%,0%,0%,0%,4%,26%,,
Cl.Cl.NC[C@H](CC1CCCCC1)NC(=O)c1ccc(-c2ccnc3[nH]ccc23)s1 [GSK1581428],29%,72%,64%,8%,0%,9%,49%,12%,32%,0%,,
